Results published in PubChem BioAssay (NCI).
Compounds without any hit were thinned out: in the full panel of roughly 83,000, 20% have a hit.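 Growth was measured after 48 h exposure to one concentration of compound in 96-well plates. Values under 10 count as active.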 The source made the active and inactive calls.

Assays:
Assay in all cases: NCI-60 one-dose screen, 48 h (100 = growth as untreated, 0 = no growth, -100 = all killed)
Settings in all cases: 10 µM unless noted
[1] = tested on: NCI-H23 lung
[2] = tested on: NCI-H226 lung
[3] = tested on: NCI-H322M lung
[4] = tested on: HOP-62 NSCLC
[5] = tested on: NCI-H460 lung
[6] = tested on: HOP-92 NSCLC
[7] = tested on: NCI-H522 lung
[8] = tested on: A549/ATCC NSCLC
[9] = tested on: 786-0 renal
[10] = tested on: COLO 205 colon
[11] = tested on: DU-145 prostate
[12] = tested on: K-562 leukemia
[13] = tested on: MALME-3M melanoma
[14] = tested on: MDA-MB-231 breast
[15] = tested on: RXF 393 renal
[16] = tested on: SF-268 CNS
[17] = tested on: SF-295 CNS
[18] = tested on: SF-539 CNS
[19] = tested on: UACC-257 melanoma
[20] = tested on: M14 melanoma

Measured: growth

CCCC[C@H]1C(=O)O[C@H](C)[C@H](NC(=O)c2cccc(NC=O)c2O)C(=O)O[C@@H](C)[C@@H]1OC(=O)CC(C)C
active: [15] 6.91% | [17] 9.04%
inactive: [1] 42% | [2] 44.1% | [3] 66.3% | [4] 48.4% | [5] 19.9% | [6] 32.9% | [7] 51.2% | [8] 11.5% | [9] 44.8% | [10] 42.2% | [11] 85.9% | [12] 26.4% | [13] 44% | [14] 58.7% | [16] 46.6% | [18] 39.3% | [19] 42.8%

C[C@]12CCc3sc(Nc4ccc(F)cc4)nc3C1=CC[C@@H]1[C@@H]2CC[C@]2(C)C(=O)CC[C@@H]12
active: [9] 5.28% | [12] 5.92%
inactive: [1] 72.8% | [2] 86.7% | [3] 82.1% | [4] 82% | [5] 69.9% | [6] 96.8% | [7] 62% | [8] 79.5% | [10] 86% | [11] 19.3% | [13] 78.7% | [14] 84.4% | [15] 13.2% | [16] 69.3% | [17] 28.7% | [18] 54.4% | [19] 85.9%

Oc1ccccc1C=NCCN=Cc1ccccc1O.[Fe]
inactive: [1] 86.1% | [2] 85% | [3] 111% | [4] 74.9% | [5] 59.7% | [6] 98.7% | [7] 47.5% | [8] 61.6% | [9] 102% | [10] 108% | [11] 104% | [12] 85.3% | [13] 69.7% | [14] 34.9% | [15] 98.8% | [16] 97.4% | [17] 85% | [18] 88.8% | [19] 46.9%

CSc1cc(/C=C(\C)[C@@H]2C[C@@H]3O[C@]3(C)CCC[C@H](C)[C@H](O)[C@@H](C)C(=O)C(C)(C)[C@@H](O)CC(=O)O2)n(CCNC(=O)OC(C)(C)C)n1
inactive: [1] 61.4% | [2] 82.7% | [3] 77.2% | [4] 68.7% | [5] 29.6% | [6] 70.3% | [7] 63.1% | [8] 55.2% | [9] 66.6% | [10] 30.5% | [11] 58% | [12] 36.4% | [13] 78.7% | [14] 63.8% | [15] 63.6% | [16] 70.6% | [17] 73.5% | [18] 54% | [19] 91.9% | [20] 56.7%

O=C(Cc1ccccc1)NC(O)C(Cl)(Cl)Cl (centres undefined)
inactive: [1] 102% | [2] 97.2% | [3] 122% | [4] 110% | [5] 120% | [6] 123% | [7] 105% | [8] 96.3% | [9] 94.7% | [10] 118% | [11] 118% | [12] 98.3% | [13] 115% | [14] 106% | [15] 105% | [16] 104% | [17] 103% | [18] 108% | [19] 103%

O=C(Cc1ccccc1)c1ccccc1
inactive: [1] 94.5% | [2] 102% | [3] 103% | [4] 98.5% | [5] 98.9% | [6] 88.1% | [7] 103% | [8] 107% | [9] 102% | [10] 102% | [11] 105% | [12] 104% | [13] 98.7% | [14] 110% | [15] 103% | [16] 103% | [17] 112% | [18] 98.8% | [19] 98%

COC[C@H]1OC(=O)c2coc3c2[C@@]1(C)C1=C(C3=O)[C@@H]2CCC(=O)[C@@]2(C)C[C@H]1OC(C)=O
active: [6] -0.194%
inactive: [1] 56.5% | [2] 62.5% | [3] 35.3% | [4] 57.7% | [5] 43% | [7] 48.4% | [8] 10.1% | [9] 39.3% | [10] 65.2% | [11] 45.2% | [12] 70.7% | [13] 32.8% | [14] 67.8% | [15] 10.4% | [16] 51.8% | [17] 39.5% | [18] 28.6% | [19] 23%
